Screening data deposited in PubChem by Broad Institute.
A selection: hits, their analogues and other compounds. The true share with any hit is near 8.1%.
Hedgehog inh – Hedgehog pathway signaling inhibitors, primary screen, luminescence, Shh-LIGHT2 cells, Gli-luciferase | Shh-LIGHT2 Gli-luciferase reporter, 30 h | inhibition, % (test concentration not listed) | 22,000 compounds, 2.1% hits | AID 2313, 2010;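 active means mean inhibition across valid replicates above about 65%, limit read from the data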;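 further: pathway switched on by Shh-conditioned medium diluted 1 in 25 in low serum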
PD-1 reversal – activators reversing PD-1 mediated T-cell inhibition, primary screen, luminescence, primary human CD4 T cells, PD-L1 beads; CellTiter-Glo 96 h; activation, % (no concentration beside the values); 29,000 tested, under 10 active; call rule not given here
NOMO-1 viab – NOMO-1 AML cell viability reduction, primary screen, STK33 inhibitor project, CellTiter-Glo luminescence; NOMO-1 AML viability, 72 h; inhibition, % (concentration not given with the values); 37,000 compounds, 7.5% hits; AID 2330, 2010; in the data active means inhibition above about 80%
MITF inh – inhibitors of MITF, primary screen, MITF inhibitor project, cell-based, luminescence. TRPM1 promoter luciferase, 24 h. inhibition, % (no concentration beside the values). 37,000 compounds, 0.28% hits; in the data active means inhibition above about 85%;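 further: human melanocyte line stably carrying TRPM1 promoter luciferase reporter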
Each line names hits and unclear results; the compound was inactive in the other large screens; ! = not active in a repeat.

C[C@H]1CN([C@@H](C)CO)C(=O)Cc2cc(NC(=O)Nc3cccc4ccccc34)ccc2O[C@@H]1CN(C)Cc1ccc(-c2ccccc2)cc1	NOMO-1 viab 96
O=C(CSc1nnc(-c2ccc(Br)cc2)o1)Nc1ccc(Cl)c(Cl)c1	none (no result: Hedgehog inh, PD-1 reversal)
CC1CCC(C(C)C)C(NC(=S)Nc2cccc(F)c2)C1 (stereo not given)	Hedgehog inh 102, NOMO-1 viab 122
C[C@H]1CN([C@@H](C)CO)C(=O)c2cccc(NC(=O)Nc3ccc4c(c3)OCO4)c2O[C@@H]1CN(C)Cc1ccc(C(=O)Nc2ccccc2N)cc1	NOMO-1 viab 127 (no result: Hedgehog inh)
C[C@H]1CN([C@@H](C)CO)C(=O)c2cccc(NC(=O)c3ccc(-c4nccs4)cc3)c2O[C@H]1CN(C)Cc1ccc(-c2ccccc2)cc1	none
C[C@H](CO)N1C[C@H](C)[C@@H](CN(C)Cc2ccc(Cl)c(Cl)c2)Oc2ccc(NS(=O)(=O)c3ccc(F)cc3)cc2C1=O	none
CC1(C)C(=O)C=C[C@@]2(C)C1C=C[C@]1(C)C2CC[C@@]2(C)[C@H](c3ccoc3)OC(=O)C3OC321 (stereo not given in full)	NOMO-1 viab 106.7, MITF inh 101.2 (no result: PD-1 reversal)
Cc1ccnc(SCC(=O)Nc2cccc(C(F)(F)F)c2)n1	none (no result: Hedgehog inh)
C[C@@H]1CCCCO[C@@H](CN(C)CC2CCCCC2)[C@@H](C)CN([C@H](C)CO)C(=O)c2cc(NC(=O)Nc3ccc(C(F)(F)F)cc3)ccc2O1	NOMO-1 viab 117.0 (no result: Hedgehog inh)
Nc1nc(COc2cccc3cccnc23)nc(Nc2ccccc2)n1	NOMO-1 viab 91 (no result: Hedgehog inh)
COc1ccc(CCN2CCC(Nc3nc4ccccc4n3Cc3ccc(F)cc3)CC2)cc1	NOMO-1 viab 114
COC(=O)c1ccc(C)c(NC(=O)CN(c2ccc(F)cc2)S(C)(=O)=O)c1	NOMO-1 viab 98.3 (no result: Hedgehog inh)
CNC(=O)CN(c1ccccc1)S(=O)(=O)c1ccc(F)cc1	none (no result: Hedgehog inh)
c1ccc(-c2nnc(-c3cccc4ccccc34)o2)cc1	none
C[C@@H]1CN([C@@H](C)CO)C(=O)c2cccc(NC(=O)Nc3ccccc3)c2O[C@@H]1CN(C)Cc1ccc(C(=O)Nc2ccccc2N)cc1	NOMO-1 viab 140 (no result: Hedgehog inh)
COC(=O)c1ccccc1NC(=O)COc1ccc(Br)cc1C	none (no result: Hedgehog inh)
C[C@H](CO)N1C[C@H](C)[C@H](CN(C)Cc2ccc(Oc3ccccc3)cc2)Oc2ccc(NS(=O)(=O)c3ccccc3)cc2CC1=O	NOMO-1 viab 96
Cc1noc(C)c1S(=O)(=O)Nc1ccc2c(c1)C(=O)N([C@@H](C)CO)C[C@@H](C)[C@@H](CN(C)Cc1ccc(C(=O)Nc3ccccc3N)cc1)O2	NOMO-1 viab 108 (no result: Hedgehog inh)
Cc1ccc(NC(=O)CN(c2cc(Cl)c(Cl)cc2Cl)S(C)(=O)=O)cc1Cl	NOMO-1 viab 84 (no result: Hedgehog inh)
Cc1ccccc1NC(=O)CCC(=O)OC1CCC(C(C)(C)C)CC1 (stereo not given)	NOMO-1 viab 93
C[C@@H]1Oc2c(c(O)c3c(c2C(CC(=O)O)c2ccccc2)OC(C)(C)C=C3)C(=O)[C@H]1C (stereo not given in full)	none (no result: PD-1 reversal, NOMO-1 viab, MITF inh)
COc1ccc(CN(C)C[C@H]2Oc3c(NC(=O)Nc4ccc(OC)cc4)cccc3C(=O)N([C@H](C)CO)C[C@@H]2C)cc1	none
C[C@@H]1CN([C@H](C)CO)C(=O)Cc2cc(NC(=O)CCCCCC(=O)Nc3ccccc3N)ccc2O[C@H]1CN(C)Cc1ccc(Oc2ccccc2)cc1	NOMO-1 viab 124.6 (no result: Hedgehog inh)
C[C@H]1CN([C@@H](C)CO)C(=O)Cc2cc(NS(=O)(=O)c3ccccc3)ccc2O[C@@H]1CN(C)Cc1ccc(Cl)c(Cl)c1	NOMO-1 viab 122 (no result: PD-1 reversal)
CCCCn1c(NCc2ccc(OC)cc2O)nc2ccccc21	none (no result: Hedgehog inh, PD-1 reversal)
COc1cc(NC(=O)COc2ccc(I)cc2)c(C(=O)O)cc1OC	none (no result: Hedgehog inh)
COc1ccc(S(=O)(=O)Nc2ccc3c(c2)CC(=O)N([C@H](C)CO)C[C@H](C)[C@H](CN(C)Cc2ccc(-c4ccccc4)cc2)O3)cc1	NOMO-1 viab 88 (no result: Hedgehog inh, PD-1 reversal)
COc1cc(S(=O)(=O)n2nnc3ccccc32)c(OC)cc1Cl	none (no result: Hedgehog inh)
C[C@@H]1CN([C@@H](C)CO)C(=O)c2cccc(NC(=O)Nc3ccc(C(F)(F)F)cc3)c2O[C@@H]1CN(C)CC1CC1	none
N#Cc1c(-c2ccccc2)n2c(-c3ccccc3)nn(-c3ccccc3)c2nc1=O	none (no result: Hedgehog inh)
COc1ccc(-c2oc3c(OC)c(OC)c(OC)c(O)c3c(=O)c2OC)cc1OC	NOMO-1 viab 107
O=C(Oc1ccc2ccccc2c1)C1c2ccccc2Oc2ccccc21	none
C[C@@H]1CN([C@H](C)CO)C(=O)Cc2cc(NC(=O)Nc3ccc(F)cc3)ccc2O[C@H]1CN(C)Cc1ccc(C(=O)Nc2ccccc2N)cc1	none (no result: Hedgehog inh)
